Methyltransferases: Primary Screen for Target Class Profiling of Small Molecule Inhibitors of Methyltransferases | actives 3.9% (n = 25,000) | calls only at 40 µM | purified enzyme, MTase-Glo SAH luminescence; hits give low values | AID 1745853, 2022; call rule not given here
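Each enzyme was assayed with SAM and its substrate. SAH formation detected by MTase-Glo luminescence; single-point 40 uM screen[…].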
MTase-Glo ctr: inhibits MTase-Glo coupling enzymes without methyltransferase | Potency, µM (series often up to 57.3 µM), inactives show at the top dose activity change, negative = inhibition, usual class: inhibitors | MTase-Glo coupled enzymes, SAH conversion luminescence, no MTase | actives 6% (n = 180) | shares compounds with Methyltransferases; active = well fitted inhibition curve with a large enough effect; also: potency is read from the fitted curve at half-maximal effect
The depositor's hits bear a star; i = inactive; + = active, no number; [ ] = remark or other dose. This is one part of a sample in which hits are shown more often than they occur. % is scaled to controls: 0 for no effect and ±100 for the full control effect.

SMILES	Methyltransferases	others
COc1ccc(C2c3cccn3-c3ccccc3CN2C(=O)NC(C)C)cc1OC (stereo not drawn)	i
COc1ccc(NC(=O)N2Cc3ccccc3-n3cccc3C2C)cc1OC (stereo not drawn)	i
Cc1nnc2n1-c1sc(CCc3ccc(CC(C)C)cc3)cc1C(c1ccccc1Cl)=NC2C (stereo not drawn)	+
Cc1ccccc1C1c2cccn2-c2ccccc2CN1C(=O)NCc1ccccc1 (stereo not drawn)	i
CS(=O)(=O)NC[C@H]1C[C@@H]2CCN1C[C@@H]2CN1CCc2ccccc2C1	i
Cc1ccccc1NC(=O)N1Cc2ccccc2-n2cccc2C1C(C)C (stereo not drawn)	i
CCC1c2cccn2-c2ccccc2CN1C(=O)Nc1cccc(OC)c1 (stereo not drawn)	i
CCOc1ccc(C2c3cccn3-c3ccccc3CN2C(=O)Nc2ccccc2F)cc1 (stereo not drawn)	i
CCC1CN2CCc3cc(OC)c(OC)cc3C2CC1CC1=NCCc2cc(O)c(OC)cc21 (stereo not drawn)	+
CCc1ccc(NC(=O)N2Cc3ccccc3-n3cccc3C2c2ccccc2)cc1 (stereo not drawn)	i
CC[C@@H](CO)NC(=O)[C@@H]1C=C2c3cccc4c3c(cn4C)C[C@H]2N(C)C1	+
CC[C@@H](CO)NC(=O)[C@@H]1C=C2c3cccc4[nH]cc(c34)C[C@H]2N(C)C1	+
Cn1nc(-c2cccs2)cc1[C@H]1CN2CC[C@H]1C[C@@H]2CNC(=O)C1CCCCC1	i
COc1ccc(C2c3cccn3-c3ccccc3CN2C(=O)Nc2ccccc2)cc1 (stereo not drawn)	i
O=C(Nc1ccccc1)C1=NO[C@@H]2CN(Cc3ccccn3)C[C@H]12	i
CN(C)c1ccc(C2c3cccn3-c3ccccc3CN2C(=O)Nc2cccc(Cl)c2)cc1 (stereo not drawn)	i
COc1ccccc1NC(=O)N1Cc2ccccc2-n2cccc2C1c1ccc(F)cc1 (stereo not drawn)	i
CCc1ccccc1NC(=O)N1Cc2ccccc2-n2cccc2C1c1ccc(OC)c(OC)c1 (stereo not drawn)	i
CCC1c2cccn2-c2ccccc2CN1C(=O)Nc1cc(C)ccc1C (stereo not drawn)	i
C=C[C@H]1CN2CC[C@H]1C[C@@H]2CNC(=O)Nc1ccc(Br)cc1	+	MTase-Glo ctr=-29.6%[85.7 µM]
COc1ccc(NC(=O)N2Cc3ccccc3-n3cccc3C2c2cccc(C)c2)c(OC)c1 (stereo not drawn)	i
C=CCN1CCC2(C)c3cc(O)ccc3C[C@H]1[C@H]2C	+
COc1cccc(CNC(=O)N2Cc3ccccc3-n3cccc3C2c2ccccc2Cl)c1 (stereo not drawn)	i
CC[C@H]1CN2CC[C@H]1C[C@@H]2CNCc1ccc(-c2ccccc2)cc1	+	MTase-Glo ctr=2.4%[85.7 µM]
COc1cccc(CNC(=O)N2Cc3ccccc3-n3cccc3C2c2ccc(SC)cc2)c1 (stereo not drawn)	i
SMILES	Methyltransferases	others
CC(C)C1c2cccn2-c2ccccc2CN1C(=O)Nc1ccc(Br)cc1F (stereo not drawn)	i
C=C[C@H]1CN2CC[C@H]1C[C@@H]2[C@@H](O)c1ccnc2ccccc12	i
Cc1ccccc1NC(=O)N1Cc2ccccc2-n2cccc2C1c1ccccc1C (stereo not drawn)	i
CC(C)[C@@H](CN1CC[C@@](C)(c2cccc(O)c2)[C@@H](C)C1)NC(=O)[C@H]1Cc2ccc(O)cc2CN1	i
CCOC(=O)CNC(=O)N1Cc2ccccc2-n2cccc2C1c1ccc(Cl)cc1 (stereo not drawn)	i
C=C(CO)[C@@]12O[C@@H]1[C@@]1(C)C(=CC2=O)CC[C@@H](O)[C@@H]1C	i
CC(C)C1=NOC2(CCCN(Cc3ccccn3)C2)C1 (stereo not drawn)	i
Cc1ccc(NC(=O)N2Cc3ccccc3-n3cccc3C2c2cccc(Cl)c2)cc1 (stereo not drawn)	i
CCc1ccc(C2c3cccn3-c3ccccc3CN2C(=O)NCc2ccc(F)cc2)cc1 (stereo not drawn)	i
COc1ccccc1-c1cc([C@H]2CN3CC[C@H]2C[C@@H]3CNS(=O)(=O)c2ccccc2)n(C)n1	i
Cc1ccc(NC(=O)N2Cc3ccccc3-n3cccc3C2c2ccc(F)cc2)cc1 (stereo not drawn)	i

From PubChem BioAssay
